# Compound activity as filed in PubChem BioAssay.
# Cy5 interf NS3h – counter-screen for HCV NS3 helicase inhibitors: fluorescence interference | Cy5-dT15 DNA with NS3h; actives lie on both sides; signal over control mean, under 1 quenches | fluorescence interference ratio at 100 µM | 6% of 16,000 active | AID 720488;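 active means compound fluorescence over control fluorescence at most 0.8, a quencher, or at least a set upper limit, an enhancer; inactive means ratio between 0.8 and the set upper limit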
# NS3h inh CB – blocks HCV NS3 helicase binding to DNA. NS3h Cy5-dT15 DNA binding, fluorescence polarization. inhibition, % at 100 µM. 1.6% of 16,000 active. AID 687043;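 active means inhibition above the average over every tested compound plus 3 SD, cut at about 40% in these data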
# * hit, by the source's call. In the library only some 6.8% were active in any assay of this set; here they are far more common.
SMILES,Cy5 interf NS3h,NS3h inh CB
Cc1ccc(C(=O)O/N=C(/N)c2cccnc2)cc1[N+](=O)[O-],0.66*,7
O=S(=O)(c1ccccc1C(O)(c1ccccc1)c1ccccc1)c1ccccc1C(O)(c1ccccc1)c1ccccc1,0.76*,6
COc1ccc(NC(=O)c2cnn3c2NC(c2ccccc2)CC3C(F)(F)F)cc1OC (stereo not given),0.73*,9
COc1ccc(N2C(=O)CC(Cc3ccccc3OC)C2=O)cc1 (stereo not given),1,4
CCOc1ccc(/C=C2\C(=O)NC(=S)N(c3cccc(Br)c3)C2=O)cc1Cl,0.99,13
CN(C)c1ccc(NC(=O)c2ccc(Cl)c([N+](=O)[O-])c2)cc1,0.32*,44*
COc1cc(/C=C2\C(=O)NC(=O)N(c3ccc(Cl)cc3)C2=O)cc(I)c1OC,1.1,10
CCC1CCCCN1C(=O)c1cnn2c(C(F)(F)F)cc(-c3ccc(C)cc3)nc12 (stereo not given),1.1,17
COc1ccc(S(=O)(=O)N2CCN(S(C)(=O)=O)CC2)cc1,1.1,7
CCOc1ccc(NC(=S)NC(=O)c2cccs2)c([N+](=O)[O-])c1,0.99,8
COC(=O)c1ccc(COc2cc(C)cc3oc(=O)cc(-c4ccccc4)c23)cc1,1.1,9
COc1cc([N+](=O)[O-])ccc1N1C(=O)C2C3C=CC(C4CC34)C2C1=O (stereo not given),0.75*,9
O=C1C2C3C=CC(C4CC34)C2C(=O)N1c1ccc(Cl)cc1 (stereo not given),0.92,-4
CN(C)c1nc(-c2ccccc2)c(N)c(-c2ccccc2)n1,0.91,-16
COc1ccc(N=Cc2ccc(Br)s2)c([N+](=O)[O-])c1,0.97,19
O=C(O)CC(NS(=O)(=O)c1ccc(F)cc1)c1ccccc1 (stereo not given),1.1,2
O=C(/C=C/c1cccs1)c1c(-c2ccccc2)c2cc(Cl)ccc2[nH]c1=O,0.98,8
O=C(Nc1ccc(I)cc1Cl)c1ccccc1Cl,0.96,4
O=C1NC(=O)C(=Cc2ccc(-c3cc(Cl)c([N+](=O)[O-])cc3Cl)o2)C(=O)N1,0.04*,-141
O=C(/C=C/c1ccco1)Nc1cc(Cl)ccc1C(=O)O,0.9,63*
Cc1cccc(NC(=O)CSc2nc3ccc(C)cc3[nH]2)c1,0.65*,16
COC(=O)c1cc2nc(-c3ccc(OC)cc3)cc(C(F)(F)F)n2n1,1,1
O=C1C2C3C=CC(CC3)C2C(=O)N1/N=C\c1cc([N+](=O)[O-])cc(Br)c1O (stereo not given),0.68*,10
Cc1ccc(S(=O)(=O)N2CCN(C3CC4CCC3C4)CC2)cc1 (stereo not given),0.93,-20
O=C(Nc1ccc(NC(=O)c2ccc(Cl)cc2Cl)cc1)c1ccc(Cl)c(Cl)c1,0.97,-17
SMILES,Cy5 interf NS3h,NS3h inh CB
O=C(NCCO)C1COc2ccccc2O1 (stereo not given),0.94,1
CC1=NN(c2ccc(C(=O)O)cc2)C(=O)/C1=C\c1ccc(-c2cccc(C(=O)O)c2)o1,1,31
Cc1cc(C(F)(F)F)nn1CC(=O)Nc1sc2c(c1C(N)=O)CCC(C)C2 (stereo not given),0.75*,10
O=C(Cc1ccc(Cl)cc1)NCCN1CCOCC1,0.91,30
O=C(Nc1ccc(N2CCOCC2)cc1)c1ccc2c(c1)OCCO2,1,-4
Cc1ccsc1/C=C1\SC(=S)N(CC(=O)O)C1=O,1,7
COc1ccc(CN2CCN(Cc3ccc(C)cc3)CC2)cc1OC,1,-9
COc1ccc(C(=O)Nc2ccc3oc(-c4ccccc4Cl)nc3c2)cc1Br,0.93,14
CCOC(=O)c1ccc(N2NC(=O)/C(=C/c3cccc(I)c3)C2=O)cc1,0.79*,20
N#C/C(=C/c1ccc(-c2ccc(C(=O)O)c(Cl)c2)o1)C(=O)Nc1ccccc1,0.98,16
COc1ccc(N(CC(=O)Nc2cc(OC)ccc2OC)S(=O)(=O)c2ccc(OC)c(OC)c2)cc1,1.1,11
O=C(Nc1ccccc1C(F)(F)F)c1cnn2c(C(F)(F)F)cc(-c3ccccc3)nc12,1.1,12
COc1ccc(-c2noc(COc3ccccc3)n2)cc1,1,14
Cc1cc([N+](=O)[O-])ccc1-c1ccc(CO)o1,0.92,1
Cc1ccc(CNC(=O)C(=O)N2CCCC2)cc1,1.3*,4
N=C(SC1CC(=O)N(c2ccccc2Cl)C1=O)N1N=C(c2cccs2)CC1c1ccc(Br)cc1 (stereo not given),0.99,10
CCC1=NN(C(=O)c2ccncc2)C(O)(c2ccc(Br)cc2)C1 (stereo not given),0.99,-4
Cc1cc(C)c(N=Cc2c(C)[nH]n(-c3ccccc3)c2=S)c(C)c1,1.1,23
CCc1ccc(NC(=O)C(=O)NCCc2ccc(F)cc2)cc1,0.69*,2
COc1ccc(/C(C)=N\N=C(\C)c2ccc(OC)cc2OC)c(OC)c1,0.67*,16
COC(=O)c1ccccc1-c1ccc(/C=C2\C(=O)NN(c3ccccc3)C2=O)o1,0.81,12
CCOc1cccc(-c2nc3cc(C)ccc3o2)c1,1.1,0
Cc1cccn2c(=O)c(/C=C3\SC(=S)N(Cc4ccccc4)C3=O)c(NCCCn3ccnc3)nc12,0.59*,7
Cc1c(Cl)cccc1N1C(=O)C2C3C=CC(C4CC34)C2C1=O (stereo not given),1,2
O=[N+]([O-])c1ccc(C=Nc2ccc(Cl)c([N+](=O)[O-])c2)s1,0.95,-3
SMILES,Cy5 interf NS3h,NS3h inh CB
COc1ccc(/C(N)=N\OC(=O)c2ccc(C)c([N+](=O)[O-])c2)cc1,0.98,22
O=C1c2c(Cl)c(Cl)c(Cl)c(Cl)c2C(=O)N1c1ncccn1,0.65*,3
CN(C)Cc1c(O)c[n+]([O-])c2ccccc12,1,4
CC1CCC/C(=N/NC(=O)Nc2ccccc2)C1 (stereo not given),0.96,6
CCOC(=O)c1ccc2nc(C)c(CC=C(Cl)Cl)c(Cl)c2c1,1.1,-5
O=C(O)c1ccc(C(=O)NCc2ccccc2)c(C(=O)O)c1,1,-8
O=C(COc1ccc(Cl)cc1)Nc1nc(-c2ccc(Cl)cc2)cs1,0.93,13
Cc1nc(N=C(N)NC(=O)c2ccccc2N)nc2ccccc12,1.2*,17
O=C(COc1ccccc1)Nc1cccc(Cl)c1Cl,0.99,8
CCN(CC)c1ccc(NC(=O)c2ccc(I)cc2)cc1,1.3*,16
COc1ccc(OCC(=O)Nc2cccc(C(C)=O)c2)cc1,1.1,5
CC12c3ccccc3C(c3ccccc31)C1C(=O)N(c3cccc([N+](=O)[O-])c3)C(=O)C12 (stereo not given),1,18
CCc1ccccc1NC(=O)CN(c1ccc(C)cc1)S(=O)(=O)c1ccc(SC)cc1,0.87,18
Cc1ccc(/C=C2/SC(=S)NC2=O)s1,0.79*,13
COC(=O)CNC(=O)C1COc2ccccc2O1 (stereo not given),1.2*,6
Cc1nc(-c2ccccc2)sc1C(=O)Nc1ccc(-c2cn3ccccc3n2)cc1,1.1,-30
CCOc1ccc(NC(=O)c2cc(-c3ccc(OC)cc3)nc3ccccc23)cc1,0.92,14
O=C(Nc1cccc(NC(=S)NC(=O)c2ccco2)c1)c1cccc(Cl)c1,1.1,-6
O=C(Nc1ccccc1C(=O)Nc1ccccn1)c1ccc([N+](=O)[O-])cc1,0.75*,-45
COc1ccccc1N1C(=O)c2ccc(C(=O)Nc3ccc(Br)cc3)cc2C1=O,0.99,8
CC(=O)C(N=Nc1ccc2c(c1)OCCO2)=C(C)O,0.89,-4
